Data taken from PubChem BioAssay AID1159580 (chemical genetic matrix, 2015).
Among all 5,500 compounds or so, about 2,000 (36%) were called active. Inconclusive results (about 18%) are left out. Rule as the data show it: active = normalized growth mostly below about 0.91 (no sharp cut-off); inconclusive = no clear call, values can overlap the other calls; inactive = mostly above about 0.92. This is one part of the list.

Test: chemical genetic growth profiling, strain panel (AID 1159580);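 also: tested at 20 µM; growth read once vehicle control cultures reached saturation at 30 °C; 1 = growth at the plate median or of vehicle wells; lower values mean less growth of the strain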
Settings: S. cerevisiae deletion strains, growth OD
[1] = locus YDR150W, strain NUM1, stronger effect = lower value
[2] = locus YMR263W, strain SAP30, stronger effect = lower value

Measured: normalized growth

COc1ccc([C@H]2Oc3c(I)c(OC)cc(OC)c3C[C@@H]2O)cc1OC
inactive: locus YAL021C, strain ccr4, stronger effect = lower value 1.01 | locus YAL026C, strain drs2, stronger effect = lower value 1.01 | locus YAL030W, strain snc1, stronger effect = lower value 1.01 | locus YBL061C, strain skt5, stronger effect = lower value 1.01 | locus YBR009C, strain hhf1, stronger effect = lower value 1.01 | locus YBR021W, strain FUR4, stronger effect = lower value 1 | locus YBR023C, strain chs3, stronger effect = lower value 1.01 | locus YBR171W, strain sec66, stronger effect = lower value 1.01 | locus YBR229C, strain ROT2, stronger effect = lower value 1 | locus YBR231C, strain swc5, stronger effect = lower value 1.01 | locus YBR279W, strain paf1, stronger effect = lower value 1.03 | locus YCL011C, strain gbp2, stronger effect = lower value 1.02 | locus YCL016C, strain dcc1, stronger effect = lower value 1.02 | locus YCL029C, strain bik1, stronger effect = lower value 1.03 | locus YCL061C, strain MRC1, stronger effect = lower value 1.02 | locus YCL069W, strain vba3, stronger effect = lower value 1.02 | locus YCR088W, strain abp1, stronger effect = lower value 1.01 | locus YDL005C, strain med2, stronger effect = lower value 1.01 | locus YDL035C, strain GPR1, stronger effect = lower value 1.07 | locus YDL040C, strain nat1, stronger effect = lower value 1.01 | locus YDL074C, strain BRE1, stronger effect = lower value 1.1 | locus YDL101C, strain DUN1, stronger effect = lower value 1 | locus YDL134C, strain PPH21, stronger effect = lower value 1.03 | locus YDL185W, strain tfp1, stronger effect = lower value 1.03 | locus YDL192W, strain arf1, stronger effect = lower value 1.04 | locus YDR001C, strain nth1, stronger effect = lower value 1.02 | locus YDR069C, strain doa4, stronger effect = lower value 1.01 | locus YDR101C, strain arx1, stronger effect = lower value 1.04 | locus YDR137W, strain rgp1, stronger effect = lower value 0.982 | [1] 1.02 | locus YDR159W, strain sac3, stronger effect = lower value 0.98 | locus YDR162C, strain NBP2, stronger effect = lower value 1.04 | locus YDR195W, strain ref2 1.01 | locus YDR297W, strain sur2, stronger effect = lower value 1.01 | locus YDR318W, strain mcm21, stronger effect = lower value 1.02 | locus YDR334W, strain swr1, stronger effect = lower value 1.02 | locus YDR335W, strain msn5, stronger effect = lower value 1.01 | locus YDR388W, stronger effect = lower value 1.02 | locus YDR392W, strain spt3, stronger effect = lower value 0.895 | locus YDR502C, strain sam2, stronger effect = lower value 1.02 | locus YEL003W, strain gim4, stronger effect = lower value 1.01 | locus YEL037C, strain rad23, stronger effect = lower value 1.01 | locus YEL061C, strain CIN8 (second series), stronger effect = lower value 1.02 | locus YER015W, strain faa2, stronger effect = lower value 1.02 | locus YER016W, strain bim1, stronger effect = lower value 1 | locus YER110C, stronger effect = lower value 1 | locus YER111C, strain swi4, stronger effect = lower value 1.01 | locus YER155C, strain BEM2 (second series), stronger effect = lower value 1 | locus YER155C, strain BEM2, stronger effect = lower value 0.996 | locus YER167W, strain BCK2, stronger effect = lower value 1.01 | locus YFR010W, strain ubp6, stronger effect = lower value 1.01 | locus YGL078C, strain dbp3, stronger effect = lower value 0.999 | locus YGL086W, strain mad1, stronger effect = lower value 0.997 | locus YGL167C, strain pmr1, stronger effect = lower value 1.01 | locus YGL173C, strain kem1, stronger effect = lower value 1.01 | locus YGL227W, strain vid30, stronger effect = lower value 1.02 | locus YGL240W, strain doc1, stronger effect = lower value 1.01 | locus YGL248W, strain PDE1, stronger effect = lower value 1.04 | locus YGL253W, strain hxk2, stronger effect = lower value 1.01 | locus YGR135W, strain pre9, stronger effect = lower value 1.03 | locus YGR252W, strain gcn5, stronger effect = lower value 1.06 | locus YHR013C, strain ard1, stronger effect = lower value 1.02 | locus YHR027C, strain rpn1, stronger effect = lower value 1.01 | locus YHR030C, strain SLT2, stronger effect = lower value 1 | locus YHR079C, strain IRE1 (second series), stronger effect = lower value 1.01 | locus YHR094C, strain hxt1, stronger effect = lower value 1.01 | locus YHR129C, strain ARP1, stronger effect = lower value 1.03 | locus YHR142W, strain chs7, stronger effect = lower value 1.03 | locus YHR200W, strain rpn10, stronger effect = lower value 1.07 | locus YIL066C, strain RNR3, stronger effect = lower value 1.02 | locus YIL073C, strain SPO22, stronger effect = lower value 1.08 | locus YIL125W, strain kgd1, stronger effect = lower value 1.03 | locus YIR030C, strain dcg1, stronger effect = lower value 1.03 | locus YJL092W, strain hpr5, stronger effect = lower value 1.01 | locus YJL095W, strain BCK1 (second series), stronger effect = lower value 1.02 | locus YJL095W, strain BCK1, stronger effect = lower value 1.05 | locus YJL115W, strain asf1, stronger effect = lower value 1.02 | locus YJL129C, strain trk1, stronger effect = lower value 1.02 | locus YJL134W, strain LCB3, stronger effect = lower value 1 | locus YJL154C, strain vps35, stronger effect = lower value 1.01 | locus YJL164C, strain tpk1, stronger effect = lower value 1.01 | locus YJL166W, strain qcr8, stronger effect = lower value 1.01 | locus YJL168C, strain set2, stronger effect = lower value 1.02 | locus YJL187C, strain SWE1 (second series), stronger effect = lower value 1 | locus YJL187C, strain SWE1, stronger effect = lower value 1.01 | locus YJR075W, strain HOC1, stronger effect = lower value 1.03 | locus YKL009W, strain mrt4, stronger effect = lower value 0.912 | locus YKL068W, stronger effect = lower value 0.976 | locus YKL085W, strain MDH1 (second series), stronger effect = lower value 0.971 | locus YKL085W, strain MDH1, stronger effect = lower value 0.971 | locus YKL160W, strain elf1, stronger effect = lower value 1.02 | locus YKR001C, strain vps1, stronger effect = lower value 1.06 | locus YKR026C, strain gcn3, stronger effect = lower value 1 | locus YKR091W, strain srl3, stronger effect = lower value 1.01 | locus YLL001W, strain dnm1, stronger effect = lower value 1.02 | locus YLL026W, stronger effect = lower value 1 | locus YLL041C, strain sdh2, stronger effect = lower value 1.01 | locus YLR027C, strain aat2, stronger effect = lower value 1.01 | locus YLR039C, strain RIC1, stronger effect = lower value 1.2 | locus YLR058C, strain SHM2, stronger effect = lower value 1.02 | locus YLR102C, strain apc9, stronger effect = lower value 1.01 | locus YLR221C, strain rsa3, stronger effect = lower value 1.02 | locus YLR258W, strain gsy2, stronger effect = lower value 1 | locus YLR262C, strain YPT6 (second series), stronger effect = lower value 1.01 | locus YLR268W, strain sec22, stronger effect = lower value 1.05 | locus YLR320W, strain mms22, stronger effect = lower value 1.03 | locus YLR330W, strain CHS5, stronger effect = lower value 1.02 | locus YLR342W, strain FKS1 (second series), stronger effect = lower value 1.06 | locus YLR342W, strain FKS1, stronger effect = lower value 1.01 | locus YLR357W, strain rsc2, stronger effect = lower value 1.03 | locus YLR370C, strain arc18, stronger effect = lower value 1.01 | locus YLR371W, strain rom2, stronger effect = lower value 1.05 | locus YLR384C, strain iki3, stronger effect = lower value 1.01 | locus YLR418C, strain cdc73, stronger effect = lower value 1.05 | locus YML016C, strain PPZ1, stronger effect = lower value 1.01 | locus YML032C, strain rad52, stronger effect = lower value 1.03 | locus YML120C, strain ndi1, stronger effect = lower value 1.01 | locus YML124C, strain tub3, stronger effect = lower value 1.02 | locus YMR058W, strain fet3, stronger effect = lower value 1.01 | locus YMR078C, strain ctf18, stronger effect = lower value 1.01 | locus YMR125W, strain sto1, stronger effect = lower value 1.03 | locus YMR129W, stronger effect = lower value 1.01 | locus YMR205C, strain PFK2, stronger effect = lower value 1.01 | locus YMR223W, strain ubp8, stronger effect = lower value 1.06 | locus YMR231W, strain pep5, stronger effect = lower value 1 | [2] 1.04 | locus YMR307W, strain GAS1, stronger effect = lower value 1.2 | locus YNL067W, strain RPL9B, stronger effect = lower value 1.02 | locus YNL071W, strain lat1, stronger effect = lower value 1.01 | locus YNL128W, strain TEP1, stronger effect = lower value 1.04 | locus YNL209W, strain ssb2, stronger effect = lower value 1.04 | locus YNL233W, strain BNI4, stronger effect = lower value 1.04 | locus YNL248C, strain rpa49, stronger effect = lower value 1.01 | locus YNL250W, strain rad50, stronger effect = lower value 0.961 | locus YNL271C, strain bni1, stronger effect = lower value 1.03 | locus YNL298W, strain CLA4, stronger effect = lower value 0.985 | locus YNL307C, strain MCK1, stronger effect = lower value 1.01 | locus YNL322C, strain KRE1 (second series), stronger effect = lower value 1.01 | locus YNR049C, strain mso1, stronger effect = lower value 1.01 | locus YNR052C, strain pop2, stronger effect = lower value 1.01 | locus YOL006C, strain TOP1, stronger effect = lower value 1.23 | locus YOL012C, strain htz1 0.906 | locus YOL147C, strain pex11, stronger effect = lower value 1.02 | locus YOR001W, strain rrp6, stronger effect = lower value 0.997 | locus YOR061W, strain CKA2, stronger effect = lower value 0.999 | locus YOR069W, strain VPS5, stronger effect = lower value 1.02 | locus YOR070C, strain gyp1, stronger effect = lower value 1.02 | locus YOR080W, strain dia2, stronger effect = lower value 1.01 | locus YOR083W, strain WHI5, stronger effect = lower value 1.03 | locus YOR106W, strain vam3, stronger effect = lower value 1.03 | locus YOR136W, strain idh2, stronger effect = lower value 1.02 | locus YOR144C, strain elg1, stronger effect = lower value 1.04 | locus YOR184W, strain ser1, stronger effect = lower value 1.08 | locus YOR265W, strain rbl2, stronger effect = lower value 1 | locus YOR270C, strain vph1, stronger effect = lower value 1.04 | locus YOR290C, strain snf2, stronger effect = lower value 1.01 | locus YOR316C, strain cot1, stronger effect = lower value 1.04 | locus YPL051W, strain arl3, stronger effect = lower value 0.993 | locus YPL055C, strain LGE1, stronger effect = lower value 1.12 | locus YPL078C, strain atp4, stronger effect = lower value 1.02 | locus YPL106C, strain sse1, stronger effect = lower value 1.01 | locus YPL240C, strain hsp82, stronger effect = lower value 1.01 | locus YPR119W, strain clb2, stronger effect = lower value 1.03 | locus YPR141C, strain kar3, stronger effect = lower value 1.02 | locus YPR163C, strain tif3, stronger effect = lower value 1.02 | locus YPR167C, strain met16, stronger effect = lower value 1.04 | strain wtn01, stronger effect = lower value 1.02

Oc1cc(O)c2c(c1)OC(c1ccc(O)c(O)c1)C(O)C2 (centres undefined)
inactive: locus YAL013W, strain DEP1, stronger effect = lower value 1 | locus YAL040C, strain CLN3, stronger effect = lower value 1.01 | locus YCL061C, strain MRC1 (second series), stronger effect = lower value 1 | [1] 1.01 | locus YER002W, strain NOP16, stronger effect = lower value 1.03 | locus YGR078C, strain PAC10, stronger effect = lower value 1.01 | [2] 1 | locus YNL153C, strain GIM3, stronger effect = lower value 1.03 | locus YNL175C, strain NOP13, stronger effect = lower value 1.02 | locus YNL197C, strain WHI3, stronger effect = lower value 1.01 | locus YNL224C, strain SQS1, stronger effect = lower value 1.01 | locus YOR083W, strain WHI5 (second series), stronger effect = lower value 1.02
